# Screening data (PubChem BioAssay)
# Most compounds without a hit are left out; they make up all but 9.4% or so of the library.
# AMA1 RON2 block – qHTS for Inhibitors of AMA1-RON; Towards Development of Antimalarial Drug Lead: Primary Screen; AlphaScreen AMA1-biotinylated RON2 peptide binding; Potency, µM (titrated, usually from 58.2 µM), without a hit: at the top dose activity change, negative = inhibition, hits mostly inhibitors; hit rate 0.2% among 360,000; Plasmodium falciparum AMA1 (3D7) - RON2 peptide interaction;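 note: 0% = vehicle wells and -100% = peptide control; nearly all actives have a fitted effect of over 45% in size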
#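 AMA1 (3D7) with his tag at 25 nM final met compounds first, then biotinylated RON2 peptide at 25 nM; detection used donor plus acceptor beads, 10 µg/mL apiece, read by AlphaScreen after 30 min at room temperature.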
# Pf growth 48h – Primary qHTS for delayed death inhibitors of the malarial parasite plastid, 48 hour incubation; P. falciparum luciferase growth in erythrocytes, 48 h; Potency, µM (titrated, usually from 28.7 µM), without a hit: at the top dose activity change, negative = inhibition, hits mostly inhibitors; hit rate 5.9% among 310,000; AID 504832, 2011; note: % is set by controls: 0 for no effect and ±100 for the full control effect
#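 Luminescence readout; reporter = integrated firefly luciferase in P. falciparum. RBC culture at 2% hematocrit, 0.1% parasitemia final, 37 C/5% CO2; decreased signal taken as growth inhibition.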
# Pf growth 96h – Primary qHTS for delayed death inhibitors of the malarial parasite plastid, 96 hour incubation | Potency, µM (doses to about 28.7 µM), for inactives: at the highest dose activity change, negative = inhibition, hits mostly inhibitors | AID 504834, 2011 | hit rate 6.9% among 320,000 | P. falciparum luciferase reporter growth, 96 h; note: % is set by controls: 0 for no effect and ±100 for the full control effect
#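 96 h incubation, 37 C, 5% CO2, of luciferase-reporter P. falciparum-infected RBCs (2% hematocrit, 0.05% parasitemia final) with test compounds; endpoint luminescence.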
# SARS PLP yeast – qHTS of Yeast-based Assay for SARS-CoV PLP | S. cerevisiae expressing SARS-CoV PLpro, growth rescue | Potency, µM (top dose mostly 32.9 µM), without a hit: at the highest dose activity, positive = growth rescue, actives largely listed as activators | hit rate 0.19% among 330,000; calls by dose curve; note: 0% is about no effect; nearly all actives have a fitted effect of over 55% in size
# Numbers without * were called inactive; i = inactive; ? = inconclusive; / = no result shown; [ ] = dose if it differs, or a comment. Unless noted, calls come from the whole dose curve; as a rule, active = well fitted curve in the direction sought with a large enough effect; inconclusive = small, poorly fitted or top-dose-only effect, or another doubt; inactive = no such curve, though single readings can be large; an effect the other way counts as inactive or inconclusive. Potency is the fitted concentration of half-maximal effect.
SMILES,AMA1 RON2 block,Pf growth 48h,Pf growth 96h,SARS PLP yeast
CC(C)CNc1ncnc2c1sc1nc(N3CCOCC3)c3c(c12)CC(C)(C)OC3,-3%,?,?,-6%
O=C(Cn1nc(C(=O)O)c2ccccc2c1=O)Nc1cc(Cl)cc(Cl)c1,-19%,3%,7%,-6%
CC(C)(C)n1nnnc1C(c1cc2ccccc2o1)N1CCC2(CC1)C(=O)NCN2c1ccccc1 (centres undefined),0%,/,/,/
O=C(CCn1cccc1)NC1CCCc2ccccc21 (centres undefined),-9%,6%,6.6µM*,4%
CCOCCCNC(=O)C1(O)c2ccccc2NC(=O)N1c1ccc(Cl)c(Cl)c1 (centres undefined),-1%,1%,?,0%
COc1ccc(/C=C/C(=O)NCCc2c[nH]c3ccccc23)cc1OC,-28%,8.3µM*,15µM*,-1%
CC(=O)[C@H]1CC[C@H]2[C@@H]3CC=C4C[C@@H](O)CC[C@]4(C)[C@H]3CC[C@]12C,16%,?,?,-4%
O=C(COc1ccc(Br)cc1)c1ccc2c(c1)CCCC2,73%,33%,8.3µM*,-2%
COc1ccc(NC(=O)CC2Nc3ccccc3NC2=O)c([N+](=O)[O-])c1 (centres undefined),15%,?,-5%,-2%
Cn1c(=O)c2c(nc(CN3CCN(C(=O)c4ccco4)CC3)n2Cc2ccc(Cl)cc2)n(C)c1=O,-11%,7.4µM*,4%[5.75 µM],-6%
Cc1ccc2[nH]c(=O)c(CN(CCCO)S(=O)(=O)c3c(C)ccc4nsnc34)cc2c1,-1%,0%,5.9µM*,-4%
COc1ccc(-n2cc(CNCCc3cnc[nH]3)c(-c3cccc(F)c3)n2)cc1,30%,1.7µM*,?,0%
Cc1ccc(CN2C(=O)c3ccccc3NC23CCN(Cc2ccccc2)CC3)cc1,6%,?,?,-1%
CC(=O)Nc1cccc2ncccc12,-2%,17%,4.1µM*,11%
CC1CCCN(CC(=O)Nc2ccc(S(=O)(=O)N3CCCCC3)cc2)C1 (centres undefined),-1%,?,9.3µM*,18%
Cc1cc(C)cc(Oc2cc(NC(=O)c3cn(C)nc3C)cc([N+](=O)[O-])c2)c1,-4%,/,8.3µM*,3%
O=C(NC1CCCC1)c1ccc(CN2CCOCC2)cc1,-9%,50%,/,0%
Cc1cccc(C(C)n2nnc3ccccc32)c1O (centres undefined),15%,15µM*,10µM*,-2%
COc1ccc(-n2c(COc3cccc4ccccc34)nnc2SCC#N)cc1,-6%,13µM*,-13%,-5%
CCOC(=O)N1CCC2(CC1)C(C#N)=C(N)OC1=C2C(=O)CC(C)C1 (centres undefined),6%,-11%,6.6µM*,-4%
O=C1c2ccccc2C(=O)c2c1ncn2-c1ccccc1,-23%,4.7µM*,57%,2%
CC1Cc2ccccc2N1C(=O)CO/N=C/c1ccccc1OC(F)F (centres undefined),8%,-1%,-12%,-2%
CCOc1ccc(S(=O)(=O)N2CCC(C(=O)N3CCN(Cc4ccccc4)CC3)CC2)cc1,-16%,9.3µM*,1%,2%
COc1ccc(-c2cc(C(F)F)n3ncc(C(=O)Nc4cc(C)on4)c3n2)cc1,10%,4.1µM*,15%,-3%
Cc1ccc(S(=O)(=O)Nc2c(C)nn(C)c2C)cc1,-1%,/,9%,1%
SMILES,AMA1 RON2 block,Pf growth 48h,Pf growth 96h,SARS PLP yeast
COC(=O)c1ccccc1NC(=S)N1CCN(c2ccccc2)CC1,-13%,14%[0.00184 µM],-5%,-2%
CSCCC(NC(=O)c1cccc(S(=O)(=O)N2CCOCC2)c1)C(=O)Nc1cccc(C)c1 (centres undefined),1%,-21%,?,6%
O=C(CSc1nnc(CN2CCOCC2)n1-c1ccccc1)N1CCc2ccccc21,6%,3%,13µM*,3%
O=C(N/N=C/c1cc2c(cc1Br)OCO2)c1cccnc1,19%,0%,-19%,1%
CC1(C)CC(=O)C(C=NCCN2CCN(C3CC(=O)N(c4cccc(Br)c4)C3=O)CC2)=C(O)C1 (centres undefined),79%,-1%,-13%,-5%
Cc1cc(C)cc(NC(=O)CCCN2C(=O)C(c3ccccc3)Oc3cccnc32)c1 (centres undefined),-12%,?,3.7µM*,-4%
COc1ccc(/C=N/NC(=O)c2ccc(F)cc2)cc1CN1CCc2cc(OC)c(OC)cc2C1C (centres undefined),-15%,?,21%,2%
CCOC(=O)C(=O)N1CCN(c2nc(-c3ccc(Cl)cc3)cs2)CC1,12%,13%,4.7µM*,-11%
O=C(Nc1ccccc1F)Nc1cc(Cl)ccc1-n1cncn1,-9%,0%,16%,-1%
CC(=O)c1cccc(OCc2cc(C(=O)NC3CCN(Cc4ccccc4)CC3)no2)c1,4%,-30%,12µM*,1%
CCCN(CCC)C(=O)Cn1c(=O)c2ccccc2n2c(=S)sc(-c3ccccc3C)c12,3%,-8%,?,4%
O=C(Nc1cccc(O)c1)N1CCOCC1,7%,40%,12µM*,1%
Cc1ccccc1/C=C/c1nc2ccccc2c(=O)n1CCc1ccccc1,-2%,13µM*,-5%,14%
COc1ccc(-n2c(SCC(=O)NCc3ccco3)nc3sc4c(c3c2=O)CCN(C)C4)cc1,-13%,?,?,19%
CCN1C(=O)[C@H]2[C@H]3CN=C(SC)N3[C@@](CC)(C(=O)OC)[C@H]2C1=O,-6%,/,/,15%
CSc1cccc(NC(=O)N2CCCC(CNS(=O)(=O)Cc3ccccc3)C2)c1 (centres undefined),16%,-5%,9.3µM*,-2%
O=C(Nc1cccc(F)c1)c1cccnc1NCCc1ccccc1,57%,-12%,?,-80%
CCSCc1nnc(SCC(=O)Nc2ccc(F)cc2)n1CC,9%,10%,12µM*,0%
O=C(c1ccco1)N1CCN(Cc2nc3ccccc3c(=O)n2-c2ccc(F)cc2)CC1,4%,/,9.3µM*,-3%
COC(=O)C/C=C/[C@@H](C)[C@@H](/C=N/OC[C@@H](C)[C@H](OCc1ccccc1)C(C)C)NS(=O)(=O)c1ccc(C)cc1,/,13µM*,9.3µM*,1%
Cc1ccc(C(C(=O)NCc2ccco2)N(C(=O)Cn2nnc3ccccc32)c2ccccc2)o1 (centres undefined),0%,?,15%,10%
COc1cccc(CN2CCC(CO)(CC3CCCCO3)CC2)c1 (centres undefined),-8%,-20%,9.3µM*,-2%
C[C@@]12CC[C@H]3[C@@H](CCC4=CC(=O)CC[C@]43C)[C@H]1CC[C@H]2C(=O)CO,/,-16%[12.8 µM],?,/
Cc1nc([N+](=O)[O-])c(Sc2nc3ccccc3[nH]2)n1Cc1ccccc1,16%,?,4.1µM*,5%
O=C(NCc1cccs1)c1csc2c1CCCCC2,-4%,35%,?,9%
COc1ccc(-c2[nH]ncc2CN(C)Cc2cnccn2)c(OC)c1,70%,6%,5%,0%
